Data: PMC12864922, “TDP-43 directly inhibits mRNA accumulation in neurites through modulation of mRNA stability”
The full ranking holds about 9,900 sequences; the median of “r (bound/input frequency ratio)” is about 0.7, and the highest 2% start at about 6.5. This excerpt belongs to a sample that is enriched for the highest values.

B1: ENSMUSG00000042529.392|Kcnj12|56:60;127:179;184:189;193:197;209:219;242:247 (ssRNA)
RNA: GGGAGUUCUACAGUCCGACGAUCGCUUCGAUAUCCGCAUGCUAGAUCAGUCCGACUUGAGUCCCUGCCCUGCCCUGGUUAUGCAGGCUGUACGACGCACACACCAUCAGUCUGAGGAGUCUGGUGGUAAGUAAGCCUCUGCAGCAGACCCUGUCGGAGGCCAUGGGGGCCACACACACACACACACACACACACACACACACACACACACACACACACACACAACAACACACAGGCACACGAGGUCCCAGGCACACACAUACUGAAUGUCAGUGGCUUGGGUGCACACACGAGAGAGAGAGAGCUCUUGCGGUCGCACUAGUGUGGAAUUCUCGGGUGUCAAGG
B2: ENSMUSG00000042529.390|Kcnj12 (ssRNA)
RNA: GGGAGUUCUACAGUCCGACGAUCGCUUCGAUAUCCGCAUGCUAGGCCACAGACAUGAUCAGUCCGACUUGAGUCCCUGCCCUGCCCUGGUUAUGCAGGCUGUACGACGCAGUGUGCAUCAGUCUGAGGAGUCUGGUGGUAAGUAAGCCUCUGCAGCAGACCCUGUCGGAGGCCAUGGGGGCGUGUGUGUGUGUGUGUGUGUGUGUGUGUGUGUGUGUGUGUGUGUGUGUGUGUGAACAUGUGUGAGGGUGUGGAGGUCCCAGGGUGUGUGUAUGUGAAUGUCAGUGGCUUGGGUGCUGUGUGGCUCUUGCGGUCGCACUAGUGUGGAAUUCUCGGGUGUCAAGG
B3: ENSMUSG00000042529.395|Kcnj12 (ssRNA)
RNA: GGGAGUUCUACAGUCCGACGAUCGCUUCGAUAUCCGCAUGCUACCCUGCCCUGCCCUGGUUAUGCAGGCUGUACGACGCAGUGUGCAUCAGUCUGAGGAGUCUGGUGGUAAGUAAGCCUCUGCAGCAGACCCUGUCGGAGGCCAUGGGGGCGUGUGUGUGUGUGUGUGUGUGUGUGUGUGUGUGUGUGUGUGUGUGUGUGUGUGAACAUGUGUGAGGGUGUGGAGGUCCCAGGGUGUGUGUAUGUGAAUGUCAGUGGCUUGGGUGCUGUGUGGAGAGAGAGAGAGAGAGAGAGAGAGAGAGAGCUCUUGCGGUCGCACUAGUGUGGAAUUCUCGGGUGUCAAGG
B4: ENSMUSG00000022095.20|Fam160b2 (ssRNA)
RNA: GGGAGUUCUACAGUCCGACGAUCGCUUCGAUAUCCGCAUGCUAGGUGGGGGAAGAUUCCUGCCUGUGUACUUCUGCCCACGGGCAGUCUCCUGCCUGGCCAUGCUGCCACUCUGUCCUCCAUGCCGGGGACUUCAGCUGCAGGACACCUCACCUGUUGACCCCACGAGCUGAGGUUUCAAGGAGGUGCUGGCUCCUAAGGCAGUGGUAUUCUUGGAGCCUUUUAGAGGAGCUAGAGGAUGGCCAGUGAGCGCCUAGAUGCUGCCCUGCAUGUGUUGCGUGACUAUCUCUGCUAUAUUGUGACCCUCUUGCGGUCGCACUAGUGUGGAAUUCUCGGGUGUCAAGG

What follows are binders tested against TDP-43 (Homo sapiens, UniProt Q13148 1-414) (assay: RNA Bind-n-Seq with designed 260-mer pool; 25 mM Tris-HCl, 150 mM KCl, 3 mM MgCl2, BSA (printed 500 mg/mL), 20 units/mL SUPERase IN; pH not stated; 500 nM RNA pool, 1 h, 4 C; TDP-43 5, 50, 500 nM; high values mean tight binding). Conditions: protein: recombinant; tags: SBP (GST cleaved off with PreScission; pGEX-GST-SBP).
Sequence of TDP-43 (Q13148 whole entry): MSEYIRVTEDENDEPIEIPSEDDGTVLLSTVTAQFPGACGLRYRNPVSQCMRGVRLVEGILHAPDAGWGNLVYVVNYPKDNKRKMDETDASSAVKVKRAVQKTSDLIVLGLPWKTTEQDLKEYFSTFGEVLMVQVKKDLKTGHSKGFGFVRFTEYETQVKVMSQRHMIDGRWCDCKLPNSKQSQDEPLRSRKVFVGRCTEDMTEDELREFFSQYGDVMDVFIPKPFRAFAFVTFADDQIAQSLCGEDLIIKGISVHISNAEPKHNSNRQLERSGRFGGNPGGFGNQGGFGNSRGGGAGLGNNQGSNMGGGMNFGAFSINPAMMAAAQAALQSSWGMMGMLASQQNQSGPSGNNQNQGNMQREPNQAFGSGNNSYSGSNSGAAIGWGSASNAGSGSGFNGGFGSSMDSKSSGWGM
Summary of the method: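 The incubation lasted 1 h at 4 °C and used 500 nM of an in vitro-transcribed 260-nt 3′ UTR oligo pool with recombinant SBP-tagged TDP-43 at 5, 50 or 500 nM immobilized on streptavidin beads. It took place in 25 mM Tris-HCl, 150 mM KCl, 3 mM MgCl2, BSA and SUPERase IN. Bound RNA was washed, eluted with biotin, converted to cDNA, PCR-amplified and sequenced to give R, each oligo's normalized abundance in the bound sample divided by that in input. Two independent protein batches provided the duplicates.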

Binder | binding signal
B1 | 2.98 R (bound/input frequency ratio)
B2 | 8.92 R (bound/input frequency ratio)
B3 | 5.73 R (bound/input frequency ratio)
B4 | 0.487 R (bound/input frequency ratio)
